According to PubChem BioAssay (NCI):
Compounds without any hit were thinned out: in the full panel of roughly 79,000, 15% have a hit. A number with no mark means an inactive call. Activity calls are given as the source filed them. No stated cut-off is given here; in the data, active means growth inhibition above about 70%; inactive means the rest.

Tests used:
[1] = NCI Yeast Anticancer Drug Screen. Data for the wt1 strain (AID 149);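 further: 0% = growth of vehicle-treated wt1 cultures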; settings: S. cerevisiae wt1 strain (SPY 50644) growth inhibition, active compounds read high
Procedure, shortened: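 Readout: yeast growth inhibition, normalised to vehicle controls, in the wt1 strain exposed to test compounds.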

[2] = NCI Yeast Anticancer Drug Screen. Data for the rad50EPP+ strain (AID 151);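 further: 0% = growth of vehicle-treated control cultures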; settings: S. cerevisiae rad50 mutant strain, active compounds read high
Procedure, shortened: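 Genetically defined yeast (rad50EPP+, DNA damage repair alteration) is grown with compound, and inhibition of growth is expressed relative to vehicle-treated controls.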

[3] = NCI Yeast Anticancer Drug Screen. Data for the mgt1 strain (AID 153); settings: S. cerevisiae mgt1 mutant growth inhibition, active compounds read high
Procedure, shortened: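 In the mgt1 strain, test compounds were added and growth inhibition was determined relative to vehicle-treated controls.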

[4] = NCI Yeast Anticancer Drug Screen. Data for the rad50 strain (AID 155);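 further: 0% = growth of vehicle-only cultures of the same strain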; settings: S. cerevisiae rad50 strain growth inhibition, active compounds read high
Procedure, shortened: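 Compounds were tested on a yeast strain with an engineered DNA damage repair alteration; the reported value is growth inhibition normalised to vehicle treatment.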

[5] = NCI Yeast Anticancer Drug Screen. Data for the mec2-1 strain (AID 157); settings: S. cerevisiae mec2-1 strain, active compounds read high
Procedure, shortened: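 Each compound was tested on mec2-1 yeast, a strain altered in DNA damage repair or cell cycle control. Growth inhibition is reported relative to vehicle.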

[6] = NCI Yeast Anticancer Drug Screen. Data for the rad14 strain (AID 159);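 further: 0% = growth of vehicle-treated control cultures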; settings: S. cerevisiae rad14 strain growth inhibition, active compounds read high
Procedure, shortened: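 Compound-treated yeast with a defined DNA-repair lesion; growth inhibition normalised to vehicle-treated cultures.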

[7] = NCI Yeast Anticancer Drug Screen. Data for the sgs1 mgt1 strain (AID 161);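 further: 0% = growth of cultures given vehicle only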; settings: S. cerevisiae sgs1 mgt1 strain, active compounds read high
Procedure, shortened: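 Inhibition of yeast growth, normalised to vehicle-treated controls, is reported for a strain bearing genetic alterations in DNA damage repair.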

[8] = NCI Yeast Anticancer Drug Screen. Data for the CLN2oe strain (AID 163);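 further: 0% = growth of vehicle-only control cultures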; settings: S. cerevisiae CLN2oe strain, active compounds read high
Procedure, shortened: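 First, the altered yeast strain was treated with each compound; second, its growth was measured; finally, inhibition was derived by comparison with vehicle controls.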

[9] = NCI Yeast Anticancer Drug Screen. Data for the cln2 rad14 strain (AID 165);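 further: 0% = growth equal to vehicle treated cultures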; settings: S. cerevisiae cln2 rad14 strain, active compounds read high
Procedure, shortened: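 Test compounds were added to cln2 rad14 yeast cultures; inhibition of growth was then determined by comparison with vehicle treatment.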

[10] = NCI Yeast Anticancer Drug Screen. Data for the bub3 strain (AID 167); settings: S. cerevisiae bub3 mutant strain, active compounds read high
Procedure, shortened: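 Growth of a checkpoint-deficient yeast mutant is measured after compound exposure. Values represent inhibition relative to vehicle.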

[11] = NCI Yeast Anticancer Drug Screen. Data for the wt2 strain (AID 169);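 further: 0% = growth of vehicle-treated yeast cultures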; settings: S. cerevisiae wt2 strain growth inhibition, active compounds read high
Procedure, shortened: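 The panel's yeast strains carry defined changes in DNA repair or cell cycle genes. Each strain is grown with compound, and growth loss is scored relative to vehicle.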

[12] = NCI Yeast Anticancer Drug Screen. Data for the sgs1 strain (AID 173);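 further: 0% = growth of vehicle-only control cultures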; settings: S. cerevisiae sgs1 mutant, active compounds read high
Procedure, shortened: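 Vehicle-treated cultures served as reference for growth inhibition of a yeast strain altered in DNA damage repair or cell cycle control after compound exposure.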

[13] = NCI Yeast Anticancer Drug Screen. Data for the mlh1 rad18 strain (AID 175); settings: S. cerevisiae mlh1 rad18 strain growth inhibition, active compounds read high
Procedure, shortened: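 Inhibition values reflect reduced growth of mutant yeast versus vehicle-treated controls following compound exposure; the mutations affect DNA damage repair.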

[14] = NCI Yeast Anticancer Drug Screen. Data for the rad18 strain (AID 177); settings: S. cerevisiae rad18 mutant growth inhibition, active compounds read high
Procedure, shortened: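 Steps: expose repair-mutant yeast to compound; measure growth; express as inhibition relative to vehicle control.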

[15] = NCI Yeast Anticancer Drug Screen. Data for the mlh1 strain (AID 171);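 further: 0% = growth of vehicle-treated control cultures of the same strain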; settings: S. cerevisiae mlh1 strain growth inhibition, active compounds read high
Procedure, shortened: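 Inhibition values reflect reduced yeast growth in the presence of compound, referenced to vehicle controls, using a strain chosen for its alteration in DNA repair or cell cycle control.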

[16] = at 5.0 µM (retest, dose inferred, filed as 0.5)
[17] = at 50.0 µM (retest, dose inferred, filed as 5.0)

In the case of `CC[N+]1(C)CCC(O)(/C=C/c2ccc(Cl)c(Cl)c2)C(C(=O)/C=C/c2ccc(Cl)c(Cl)c2)C1` (stereo unspecified), the growth inhibition ([1]; at 1.2 µM) was -29%, the growth inhibition ([1]; at 3.7 µM) was 30% and the growth inhibition ([1]; at 11.0 µM) was 99% (active). For the same molecule, the growth inhibition ([1]; at 33.0 µM) was 99% (active), the growth inhibition ([1]; at 100.0 µM) was 98% (active) and the growth inhibition ([2]; at 1.2 µM) was 12%. The growth inhibition ([2]; at 3.7 µM) was 85% (active), the growth inhibition ([2]; at 11.0 µM) was 99% (active) and the growth inhibition ([2]; at 33.0 µM) was 99% (active). The growth inhibition ([2]; at 100.0 µM) was 99% (active), the growth inhibition ([3]; at 1.2 µM) was 7% and the growth inhibition ([3]; at 3.7 µM) was 72% (active). For the same molecule, the growth inhibition ([3]; at 11.0 µM) was 99% (active), the growth inhibition ([3]; at 33.0 µM) was 99% (active) and the growth inhibition ([3]; at 100.0 µM) was 99% (active). The growth inhibition ([4]; at 1.2 µM) was 7%, the growth inhibition ([4]; at 3.7 µM) was 52% and the growth inhibition [4, 16] was 85% (active). The growth inhibition ([4]; at 11.0 µM) was 99% (active), the growth inhibition ([4]; at 33.0 µM) was 99% (active) and the growth inhibition [4, 17] was 98% (active). The growth inhibition ([4]; at 50.0 µM) was 99.5% (active), the growth inhibition ([4]; at 100.0 µM) was 98% (active) and the growth inhibition ([5]; at 1.2 µM) was 36%. For the same molecule, the growth inhibition ([5]; at 3.7 µM) was 88% (active), the growth inhibition [5, 16] was 86% (active) and the growth inhibition ([5]; at 11.0 µM) was 99% (active). For the same molecule, the growth inhibition ([5]; at 33.0 µM) was 99% (active), the growth inhibition [5, 17] was 99% (active) and the growth inhibition ([5]; at 50.0 µM) was 99.3% (active). The growth inhibition ([5]; at 100.0 µM) was 99% (active), the growth inhibition ([6]; at 1.2 µM) was 6% and the growth inhibition ([6]; at 3.7 µM) was 39%. For the same molecule, the growth inhibition ([6]; at 11.0 µM) was 99% (active), the growth inhibition ([6]; at 33.0 µM) was 99% (active) and the growth inhibition ([6]; at 100.0 µM) was 99% (active). The growth inhibition [7, 16] was 88% (active), the growth inhibition [7, 17] was 98% (active) and the growth inhibition ([7]; at 50.0 µM) was 99.5% (active). For the same molecule, the growth inhibition ([8]; at 1.2 µM) was -8%, the growth inhibition ([8]; at 3.7 µM) was 15% and the growth inhibition ([8]; at 11.0 µM) was 99% (active). The growth inhibition ([8]; at 33.0 µM) was 98% (active), the growth inhibition ([8]; at 100.0 µM) was 99% (active) and the growth inhibition [9, 16] was 46%. The growth inhibition [9, 17] was 99% (active), the growth inhibition ([9]; at 50.0 µM) was 99% (active) and the growth inhibition ([10]; at 1.2 µM) was 0%. For the same molecule, the growth inhibition ([10]; at 3.7 µM) was 20%, the growth inhibition [10, 16] was 90% (active) and the growth inhibition ([10]; at 11.0 µM) was 98% (active). For the same molecule, the growth inhibition ([10]; at 33.0 µM) was 99% (active), the growth inhibition [10, 17] was 99% (active) and the growth inhibition ([10]; at 50.0 µM) was 99.1% (active). The growth inhibition ([10]; at 100.0 µM) was 96% (active), the growth inhibition ([11]; at 1.2 µM) was -4% and the growth inhibition ([11]; at 3.7 µM) was 29%. For the same molecule, the growth inhibition ([11]; at 11.0 µM) was 99% (active), the growth inhibition ([11]; at 33.0 µM) was 99% (active) and the growth inhibition ([11]; at 100.0 µM) was 99% (active). The growth inhibition ([12]; at 1.2 µM) was 15%, the growth inhibition ([12]; at 3.7 µM) was 71% (active) and the growth inhibition ([12]; at 11.0 µM) was 99% (active). The growth inhibition ([12]; at 33.0 µM) was 99% (active), the growth inhibition ([12]; at 100.0 µM) was 98% (active) and the growth inhibition [13, 16] was 82% (active). The growth inhibition [13, 17] was 99% (active), the growth inhibition ([13]; at 50.0 µM) was 99.2% (active) and the growth inhibition ([14]; at 1.2 µM) was 29%. The growth inhibition ([14]; at 3.7 µM) was 77% (active), the growth inhibition ([14]; at 11.0 µM) was 99% (active) and the growth inhibition ([14]; at 33.0 µM) was 99% (active). For the same molecule, the growth inhibition ([14]; at 100.0 µM) was 99% (active).

`O=C(O)NCC1CCCCC1` (tested in a mixture with another compound) showed a growth inhibition ([1]; at 1.2 µM) of -1%, a growth inhibition ([1]; at 3.7 µM) of -4% and a growth inhibition ([1]; at 11.0 µM) of -4%. For the same molecule, the growth inhibition ([1]; at 33.0 µM) was -5%, the growth inhibition ([1]; at 100.0 µM) was -4% and the growth inhibition ([2]; at 1.2 µM) was 0%. For the same molecule, the growth inhibition ([2]; at 3.7 µM) was -4%, the growth inhibition ([2]; at 11.0 µM) was -3% and the growth inhibition ([2]; at 33.0 µM) was 7%. The growth inhibition ([2]; at 100.0 µM) was 4%, the growth inhibition ([3]; at 1.2 µM) was -2% and the growth inhibition ([3]; at 3.7 µM) was -4%. For the same molecule, the growth inhibition ([3]; at 11.0 µM) was -4%, the growth inhibition ([3]; at 33.0 µM) was -4% and the growth inhibition ([3]; at 100.0 µM) was 16%. The growth inhibition ([4]; at 1.2 µM) was 2%, the growth inhibition ([4]; at 3.7 µM) was -3% and the growth inhibition [4, 16] was 1%. For the same molecule, the growth inhibition ([4]; at 11.0 µM) was -6%, the growth inhibition ([4]; at 33.0 µM) was 7% and the growth inhibition [4, 17] was 38%. For the same molecule, the growth inhibition ([4]; at 50.0 µM) was -12.8%, the growth inhibition ([4]; at 100.0 µM) was 83% (active) and the growth inhibition ([5]; at 1.2 µM) was -3%. For the same molecule, the growth inhibition ([5]; at 3.7 µM) was -1%, the growth inhibition [5, 16] was -15% and the growth inhibition ([5]; at 11.0 µM) was -4%. It also gave a growth inhibition ([5]; at 33.0 µM) of -5%, a growth inhibition [5, 17] of 19% and a growth inhibition ([5]; at 50.0 µM) of 8.35%. The growth inhibition ([5]; at 100.0 µM) was 22%, the growth inhibition ([6]; at 1.2 µM) was 0% and the growth inhibition ([6]; at 3.7 µM) was -6%. It also gave a growth inhibition ([6]; at 11.0 µM) of -5%, a growth inhibition ([6]; at 33.0 µM) of -1% and a growth inhibition ([6]; at 100.0 µM) of 61%. The growth inhibition [7, 16] was -2%, the growth inhibition [7, 17] was 39% and the growth inhibition ([7]; at 50.0 µM) was -35.7%. For the same molecule, the growth inhibition ([8]; at 1.2 µM) was 1%, the growth inhibition ([8]; at 3.7 µM) was -7% and the growth inhibition ([8]; at 11.0 µM) was -6%. The growth inhibition ([8]; at 33.0 µM) was -5%, the growth inhibition ([8]; at 100.0 µM) was 26% and the growth inhibition [9, 16] was -4%. It also gave a growth inhibition [9, 17] of 11%, a growth inhibition ([9]; at 50.0 µM) of 33% and a growth inhibition ([10]; at 1.2 µM) of -4%. For the same molecule, the growth inhibition ([10]; at 3.7 µM) was -4%, the growth inhibition [10, 16] was -5% and the growth inhibition ([10]; at 11.0 µM) was -7%. The growth inhibition ([10]; at 33.0 µM) was -2%, the growth inhibition [10, 17] was 10% and the growth inhibition ([10]; at 50.0 µM) was 0.5%. The growth inhibition ([10]; at 100.0 µM) was 58%, the growth inhibition ([11]; at 1.2 µM) was -2% and the growth inhibition ([11]; at 3.7 µM) was 2%. It also gave a growth inhibition ([11]; at 11.0 µM) of -5%, a growth inhibition ([11]; at 33.0 µM) of -4% and a growth inhibition ([11]; at 100.0 µM) of 37%. The growth inhibition ([15]; at 1.2 µM) was -2%, the growth inhibition ([15]; at 3.7 µM) was -6% and the growth inhibition ([15]; at 11.0 µM) was -7%. For the same molecule, the growth inhibition ([15]; at 33.0 µM) was -3%, the growth inhibition ([15]; at 100.0 µM) was 32% and the growth inhibition ([12]; at 1.2 µM) was -4%. It also gave a growth inhibition ([12]; at 3.7 µM) of 6%, a growth inhibition ([12]; at 11.0 µM) of -23% and a growth inhibition ([12]; at 33.0 µM) of -5%. For the same molecule, the growth inhibition ([12]; at 100.0 µM) was 75% (active), the growth inhibition [13, 16] was 0% and the growth inhibition [13, 17] was 34%. For the same molecule, the growth inhibition ([13]; at 50.0 µM) was 6.1%, the growth inhibition ([14]; at 1.2 µM) was 0% and the growth inhibition ([14]; at 3.7 µM) was -1%. The growth inhibition ([14]; at 11.0 µM) was -5%, the growth inhibition ([14]; at 33.0 µM) was 2% and the growth inhibition ([14]; at 100.0 µM) was 45%.
